Results on four molecules are retold here after PubChem BioAssay.

Several values for one entry are separate records, joined by “and”; a condition that tells them apart may be missing. Identical values can stand only once. Activity calls are given as the source filed them.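 How the source made its calls, unless noted: active means normalized viability below 100% at a tested concentration; inactive means the rest.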

As a reminder, the inhibition is the change of the read-out against control, counted positive when it falls. Broadly, the viability is a read-out of living cells in per cent, often relative to untreated cells.

The nature of test [1]: compounds altering viability of human ES cells (AID 493140; call rule not given here;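 further: cells exposed to compounds for four days before counting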). To be noted: human embryonic stem cell survival screen; stronger effect = higher value.
Test [2] can be described thus: compounds altering Cy5-DNA-NS3h complex signal – biochemical, LOPAC1280, artefact control for HCV NS3 helicase inhibitor project (AID 687037; call rule not given here). To be noted: Cy5-DNA-NS3h complex fluorescence interference counterscreen.
The nature of test [3]: stimulators of insulin release from INS-1E, primary screen, cell-based, 5 mM glucose, NPC library (AID 1117329;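 active means compound raises insulin release from rat beta cells at 5 mM glucose, no numeric limit stated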). To be noted: rat INS-1E insulin secretion, at 10 µM, stronger effect = higher value.
Test [4] can be described thus: growth inhibition of GSK3B-pretreated HCT116 cells – cell-based, CellTiter-Glo, 0.2 to 20 µM (AID 1117336;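 active means compounds lowering colon cancer cell viability after pretreatment blocking the GSK3B kinase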). To be noted: HCT116 viability after GSK3B inhibitor, at 20 µM, stronger effect = higher value.
Test [5] in a line: inhibition of endothelial tube formation, primary screen, imaging, VEGF stimulated, CD31 staining, tube area, NPC library (AID 1117340;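 active means compound that reduces growth-factor-driven endothelial tube area in a mixed cell culture, no cutoff stated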). To be noted: VEGF-stimulated ADSC/ECFC co-culture, at 10 µM, stronger effect = higher value.
A short description of test [6]: GLP1 release stimulators, primary, NCI-H716, NPC library (AID 1117341;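 active means compound raises GLP1 secretion from the human gut endocrine cells, with no numeric limit stated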). To be noted: NCI-H716 cells, at 10 µM, stronger effect = higher value.
Test [7] is described as follows: HCT116 colon cancer cell growth inhibition, primary screen, CellTiter-Glo luminescence, NPC library (AID 1117342;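 active means compounds that lower survival of HCT116 colon cancer cells in the luminescence readout, no numeric limit stated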). To be noted: at 20 µM (top of the series). (In ATP-based viability assays light output follows the ATP content of the culture.)
Test [8] in a line: reduced SW480 viability measured with CellTiter-Glo, NPC library, primary (AID 1117343;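 active means compounds that lower viability of the colon cancer cells in the luminescence readout, with no numeric limit stated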). To be noted: CellTiter-Glo luminescence; at 20 µM (top of the series) unless noted.
A short description of test [9]: NPC library primary testing for decreased DLD-1 cell viability via CellTiter-Glo (AID 1117346;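 active means compounds that lower survival of DLD-1 colon cancer cells in the luminescence readout, no cutoff given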). To be noted: DLD-1 viability, CellTiter-Glo luminescence; at 20 µM (top of the series).
Test [10] has as its target 6-phosphogluconate dehydrogenase, decarboxylating (Homo sapiens) (UniProt P52209). As to the kind of experiment: inhibition of human phosphogluconate dehydrogenase – biochemical, recombinant enzyme, NADPH absorbance, primary screen (AID 1159550;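 active means at least 20% inhibition of 6-phosphogluconate dehydrogenase activity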). To be noted: recombinant 6PGD, NADPH absorbance 341 nm; at 10 µM; stronger effect = higher value.
A short description of test [11]: modulation of C. elegans fzo-1 (AID 1259413; call rule not given here;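 further: fzo-1 mutant C. elegans worms in liquid wells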). To be noted: C. elegans fzo-1 modulator screen, mean read-out; stronger effect = higher value.
Test [12] in a line: EMT-state selective cytotoxicity in co-culture – imaging, PC-3E GFP, TEM4-18 mCherry, primary screen (AID 1345086;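 active means compounds killing one labelled cell type while sparing the other, by normalised counts and ratio limits, not self-fluorescent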;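 on all read-outs here: cells exposed to compound for 72 h before imaging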;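 on red/green cell ratio (normalised): normalised mesenchymal count divided by normalised epithelial count so high means epithelial killing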). To be noted: PC-3E GFP / TEM4-18 mCherry co-culture, imaging cell counts, at 1 µM; for red/green cell ratio (normalised): actives lie on both sides, counts scaled to control wells, 1 = unselective.
Test [13] in a line: blockers of cellular phospholipid synthesis – cell-based, LOPAC library, screen 4, primary screen (AID 1347384; call rule not given here). To be noted: animal cells, phospholipid biosynthesis inhibition screen; at 10 µM.
Test [14] is described as follows: MELAS cybrid and Rieske KO viability enhancers – cell-based, MELAS cybrids, Rieske KO mouse fibroblasts, CellTiter-Glo, primary screen (AID 1508586;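 active means mean z-score across replicates of 1.96 or higher in either the MELAS or the Rieske mutant cell line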;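 further: z relative to plate mean and SD of compound and empty wells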). To be noted: low glucose.
Test [15] addresses NAD(+) hydrolase SARM1 (Homo sapiens) (UniProt Q6SZW1). Description: blocking NAD cleavage by SARM1 SAM-TIR – cell lysate, NAD-Glo luminescence (AID 1508614;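 active means compound whose remaining NAD level is above about 45 nM, limit read from the data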). To be noted: SAM-TIR HEK293T lysate NADase, at 1 µM, stronger effect = higher value.
Test [16] addresses Mitogen-activated protein kinase 7 (Homo sapiens) (UniProt Q13164). As to the kind of experiment: Gal4-ERK5 driven luciferase induction – cell-based, HTS, primary screen (AID 1508626;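 active means luciferase signal above three times the same-plate solvent-only control wells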;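 further: luciferase driven by Gal4-ERK5 fusion binding five Gal4 sites before minimal TATA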). To be noted: HeLa Gal4-ERK5 transactivation, 18 h, at 5 µM, stronger effect = higher value.
Test [17] in a line: galactose survival enhancers in mitochondrial complex I cybrids – cell-based, galactose medium, ATP luminescence, primary screen (AID 1645843;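 active means z-score of at least 1.8 in each of two replicates, scored against plate mean and spread of sample wells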;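 further: positive z means more ATP and so rescue of galactose-driven cybrid death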). To be noted: complex I mutant cybrid cells, 72 h, stronger effect = higher value.
Test [18] in a line: Wnt pathway potentiators raising nuclear beta-catenin – imaging, WNT3A-conditioned medium, mouse C2C12, NPC library, primary screen (AID 1117326; in the data active means nuclear beta-catenin stimulation mostly above about 4.2%, no sharp cut-off; inactive means mostly below about 10%). To be noted: stronger effect = higher value.
Test [19] can be described thus: viability loss with induced miR-34 in A549 – imaging, A549 dox-inducible miR-34, nuclei and caspase counts, primary screen (AID 1347080;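 active means compounds whose cell count with miR-34 switched on is under 0.7 times the count with it off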). To be noted: A549 miR-34 inducible, Hoechst nuclei count, 48 h.
Test [20] can be described thus: drug combination growth inhibition, ovarian cancer – cell-based, oncology-focused library, rucaparib conditional, profiling panel (AID 1508598). To be noted: patient-derived ovarian cancer cells, CellTiter-Glo viability, 144 h, stronger effect = lower value.
Where [21] appears, read: measured here: epithelial PC-3E GFP cell survival.
The mark [22] stands for this setting: measured here: mesenchymal TEM4-18 mCherry cell survival.
The mark [23] stands for this setting: MELAS cybrid survival, CellTiter-Glo 48 h, stronger effect = higher value.
The mark [24] stands for this setting: Rieske KO mouse fibroblast survival, CellTiter-Glo 72 h.

Chain of 6-phosphogluconate dehydrogenase, decarboxylating (Homo sapiens) (P52209 whole entry, looked up): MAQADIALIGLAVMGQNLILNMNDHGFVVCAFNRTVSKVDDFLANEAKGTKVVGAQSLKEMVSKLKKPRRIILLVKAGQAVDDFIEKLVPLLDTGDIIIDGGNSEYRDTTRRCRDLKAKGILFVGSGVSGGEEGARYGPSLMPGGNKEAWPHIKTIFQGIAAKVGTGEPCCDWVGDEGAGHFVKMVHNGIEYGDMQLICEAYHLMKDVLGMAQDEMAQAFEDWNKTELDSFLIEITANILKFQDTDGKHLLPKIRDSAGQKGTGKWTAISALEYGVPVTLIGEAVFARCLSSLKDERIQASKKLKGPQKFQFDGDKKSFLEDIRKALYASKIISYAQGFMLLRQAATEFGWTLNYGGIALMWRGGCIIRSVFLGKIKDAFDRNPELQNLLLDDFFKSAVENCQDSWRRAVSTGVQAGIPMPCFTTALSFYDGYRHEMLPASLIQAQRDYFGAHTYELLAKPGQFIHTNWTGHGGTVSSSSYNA
Chain of Mitogen-activated protein kinase 7 (Homo sapiens) (Q13164 whole entry, looked up, the tested form may be a part): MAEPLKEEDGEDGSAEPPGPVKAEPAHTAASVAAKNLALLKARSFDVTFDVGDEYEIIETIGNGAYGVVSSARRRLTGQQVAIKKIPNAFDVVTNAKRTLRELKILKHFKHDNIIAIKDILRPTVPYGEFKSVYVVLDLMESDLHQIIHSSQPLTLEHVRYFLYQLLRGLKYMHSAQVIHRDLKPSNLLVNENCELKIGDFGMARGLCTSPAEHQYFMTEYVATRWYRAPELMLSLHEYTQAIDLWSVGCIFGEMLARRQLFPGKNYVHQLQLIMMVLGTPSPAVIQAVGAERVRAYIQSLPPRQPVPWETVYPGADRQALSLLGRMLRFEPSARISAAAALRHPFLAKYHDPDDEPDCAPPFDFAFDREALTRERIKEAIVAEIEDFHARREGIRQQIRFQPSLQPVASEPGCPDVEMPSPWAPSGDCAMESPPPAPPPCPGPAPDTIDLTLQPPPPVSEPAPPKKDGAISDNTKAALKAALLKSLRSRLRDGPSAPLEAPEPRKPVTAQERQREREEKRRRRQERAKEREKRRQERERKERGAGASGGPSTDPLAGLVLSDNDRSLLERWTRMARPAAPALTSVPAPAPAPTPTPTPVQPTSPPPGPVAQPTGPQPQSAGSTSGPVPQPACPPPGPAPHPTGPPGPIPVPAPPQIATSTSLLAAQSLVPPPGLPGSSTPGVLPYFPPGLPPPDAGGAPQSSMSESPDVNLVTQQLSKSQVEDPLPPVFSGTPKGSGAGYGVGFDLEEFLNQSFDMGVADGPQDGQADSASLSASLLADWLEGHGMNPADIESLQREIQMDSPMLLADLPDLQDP
Chain of NAD(+) hydrolase SARM1 (Homo sapiens) (Q6SZW1 whole entry, looked up, the tested form may be a part): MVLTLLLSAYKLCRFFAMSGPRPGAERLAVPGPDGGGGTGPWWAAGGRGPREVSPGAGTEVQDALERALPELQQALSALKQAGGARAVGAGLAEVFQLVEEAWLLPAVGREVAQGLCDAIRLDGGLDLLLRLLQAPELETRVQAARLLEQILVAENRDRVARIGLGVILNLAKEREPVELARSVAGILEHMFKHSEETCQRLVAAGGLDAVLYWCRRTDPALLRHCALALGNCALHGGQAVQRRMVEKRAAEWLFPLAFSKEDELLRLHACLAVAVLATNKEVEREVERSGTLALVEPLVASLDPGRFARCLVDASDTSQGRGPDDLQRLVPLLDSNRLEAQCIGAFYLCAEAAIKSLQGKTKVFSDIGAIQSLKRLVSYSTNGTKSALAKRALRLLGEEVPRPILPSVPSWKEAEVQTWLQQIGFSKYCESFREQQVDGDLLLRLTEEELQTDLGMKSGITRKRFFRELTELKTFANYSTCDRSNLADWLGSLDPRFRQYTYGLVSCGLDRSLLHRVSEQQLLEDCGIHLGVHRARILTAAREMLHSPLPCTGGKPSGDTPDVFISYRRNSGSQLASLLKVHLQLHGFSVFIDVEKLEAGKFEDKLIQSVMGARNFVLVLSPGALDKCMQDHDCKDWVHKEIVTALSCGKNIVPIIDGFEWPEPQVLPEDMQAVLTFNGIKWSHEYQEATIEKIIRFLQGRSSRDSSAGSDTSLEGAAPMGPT

Regarding `COc1cc(Cc2cnc(N)nc2N)cc(OC)c1OC`, the survival in test [1] was 17.1 (inactive). The fluorescence ratio (interference) in test [2] was 1 (inactive). For the same molecule, in [3], the insulin secretion stimulation is -1.7% (inactive). The viability decrease in test [4] is -3% (inactive). The tube area decrease in test [5] was 2% (inactive). The GLP1 secretion stimulation in [6] is 4.6% (inactive). Further, the inhibition of viability in test [7] is 28.8% (inactive). In addition, the results for the viability decrease (inhibition) in [8] and in test [9] were 39.7% (inactive) and 9.15% (inactive), respectively. In addition, the inhibition in test [10] was -0.293% (inactive). Moreover, the mean signal in [11] was 243 (inactive). Moreover, the red/green cell ratio (normalised) in [12] was 1.12 (inactive). The figures for the normalised cell number in test [12] (setting [21]) and in [12] (setting [22]) were 0.91 and 1.02, respectively. Besides, in test [13], the molecule was classed as inactive. The z-score in [14] (setting [23]) is -0.0749 (inactive) and 0.787 (inactive) and 0.308 (inactive); in test [14] (setting [24]), -0.219 and -0.384 and -0.669; in test [17], 0.49 (inactive) and 0.045 (inactive) and 0.71 (inactive). Further, the remaining NAD in test [15] is 10 nM (inactive). Further, the luciferase signal in test [16] was 48 AU (inactive).

`CCn1cc(C(=O)O)c(=O)c2ccc(C)nc21`: the survival in test [1] was 18 (inactive). Further, in test [3], the insulin secretion stimulation was -1.7% (inactive). In test [4], the viability decrease is 10.1% (inactive). Further, the tube area decrease in test [5] is 2% (inactive). Besides, the GLP1 secretion stimulation in test [6] is 3.3% (inactive). Also, in test [7], the inhibition of viability was 10.9% (inactive). Moreover, the viability decrease (inhibition) in test [8] was 30.9% (inactive); in test [9], -0.43% (inactive). Further, the inhibition in [10] was -7.36% (inactive). Also, in test [11], the mean signal was 268 (inactive). Moreover, the red/green cell ratio (normalised) in test [12] was 0.88 (inactive). Also, the results for the normalised cell number in [12] (setting [21]) and in [12] (setting [22]) were 1.09 and 0.97, respectively. Further, in test [13], the call was inactive. The remaining NAD in test [15] was 10 nM (inactive). Also, the luciferase signal in test [16] was 44 AU (inactive).

Regarding `CCN(CC)CC(=O)Nc1c(C)cc(C)cc1C`, the insulin secretion stimulation in test [3] is -0.3% (inactive). Besides, in test [4], the viability decrease was -7.6% (inactive). Further, the tube area decrease in test [5] is 7.2% (inactive). Moreover, in test [6], the GLP1 secretion stimulation is -3.6% (inactive). In addition, the inhibition of viability in [7] was 4.6% (inactive). The values for the viability decrease (inhibition) in test [8] and in [9] were 6% (inactive) and -2% (active), respectively.

Take `Cc1ccc(-n2nc(C(C)(C)C)cc2NC(=O)Nc2ccc(OCCN3CCOCC3)c3ccccc23)cc1`: the nuclear beta-catenin stimulation in test [18] (at 10 µM) was 13.4% (inactive); in [18] (stimulation, at 2 µM) it was 7%. In addition, the viability decrease in test [4] is 73% (active). Also, in [7], the inhibition of viability was 66.5% (active). In addition, the viability decrease (inhibition) in test [8] was 64.1% (active); in test [9], 31% (inactive). Moreover, the fold change in test [19] (stronger effect = lower value, cell number ratio, induced over uninduced) was 0.925 (inactive); in test [19] (measured here: relative caspase fold change +Dox/-Dox), 0.866. The cell count in test [19] (measured here: total cells with miR-34 induction, stronger effect = lower value) was found to be 7750; in [19] (measured here: total cells without miR-34 induction), 8380. Further, the z-score in [14] (setting [23]) is -0.536 (inactive); in test [14] (setting [24]) it was -0.851. The viability was 105% (inactive) in test [20] (at 0.000305 µM, OCI-C5x cells, with rucaparib 10 µM, 100% = cells with rucaparib alone); 123% (inactive) in [20] (at 0.000305 µM, OCI-C5x cells, without rucaparib); 112% (inactive) in test [20] (at 0.000305 µM, OCI-P5x cells, with rucaparib 20 µM, 100% = cells with rucaparib alone); 115% (inactive) in [20] (at 0.000305 µM, OCI-P5x cells, without rucaparib); 97.2% (active) in [20] (at 0.00122 µM, OCI-C5x cells, with rucaparib 10 µM, 100% = cells with rucaparib alone); 113% (inactive) in test [20] (at 0.00122 µM, OCI-C5x cells, without rucaparib). The viability in test [20] (at 0.00122 µM, OCI-P5x cells, with rucaparib 20 µM, 100% = cells with rucaparib alone) was 97.9% (active); in test [20] (at 0.00122 µM, OCI-P5x cells, without rucaparib), 104% (inactive); in test [20] (at 0.00488 µM, OCI-C5x cells, with rucaparib 10 µM, 100% = cells with rucaparib alone), 106% (inactive); in [20] (at 0.00488 µM, OCI-C5x cells, without rucaparib), 116% (inactive); in [20] (at 0.00488 µM, OCI-P5x cells, with rucaparib 20 µM, 100% = cells with rucaparib alone) it was 91.6% (active); in [20] (at 0.00488 µM, OCI-P5x cells, without rucaparib), 111% (inactive). Further, the viability in [20] (at 0.0195 µM, OCI-C5x cells, with rucaparib 10 µM, 100% = cells with rucaparib alone) is 105% (inactive); in test [20] (at 0.0195 µM, OCI-C5x cells, without rucaparib), 120% (inactive); in test [20] (at 0.0195 µM, OCI-P5x cells, with rucaparib 20 µM, 100% = cells with rucaparib alone), 101% (inactive); in [20] (at 0.0195 µM, OCI-P5x cells, without rucaparib), 108% (inactive); in [20] (at 0.0781 µM, OCI-C5x cells, with rucaparib 10 µM, 100% = cells with rucaparib alone), 100% (inactive); in test [20] (at 0.0781 µM, OCI-C5x cells, without rucaparib), 107% (inactive). Besides, the viability is 108% (inactive) in test [20] (at 0.0781 µM, OCI-P5x cells, with rucaparib 20 µM, 100% = cells with rucaparib alone); 109% (inactive) in test [20] (at 0.0781 µM, OCI-P5x cells, without rucaparib); 107% (inactive) in test [20] (at 0.313 µM, OCI-C5x cells, with rucaparib 10 µM, 100% = cells with rucaparib alone); 114% (inactive) in test [20] (at 0.313 µM, OCI-C5x cells, without rucaparib); 97.2% (active) in test [20] (at 0.313 µM, OCI-P5x cells, with rucaparib 20 µM, 100% = cells with rucaparib alone); 101% (inactive) in test [20] (at 0.313 µM, OCI-P5x cells, without rucaparib). In addition, the viability in [20] (at 1.25 µM, OCI-C5x cells, with rucaparib 10 µM, 100% = cells with rucaparib alone) is 107% (inactive); in [20] (at 1.25 µM, OCI-C5x cells, without rucaparib) it was 115% (inactive); in test [20] (at 1.25 µM, OCI-P5x cells, with rucaparib 20 µM, 100% = cells with rucaparib alone), 96.1% (active); in test [20] (at 1.25 µM, OCI-P5x cells, without rucaparib), 95.3% (active); in [20] (at 5 µM, OCI-C5x cells, with rucaparib 10 µM, 100% = cells with rucaparib alone), 117% (inactive); in [20] (at 5 µM, OCI-C5x cells, without rucaparib) it was 144% (inactive). Further, the viability in test [20] (at 5 µM, OCI-P5x cells, with rucaparib 20 µM, 100% = cells with rucaparib alone) is 96.1% (active); in test [20] (at 5 µM, OCI-P5x cells, without rucaparib), 94.8% (active).
